Where “and” joins values, the source holds several entries; their conditions need not be identical. Equal values may be shown once. About 9,300 (1.5%) of roughly 640,000 compounds were called active. The entries come from a sample that favours actives as a whole. Unmarked numbers belong to inactive results. Rule as the data show it: active = inhibition above about 32%; inactive = the rest.

Broadly, the inhibition is the relative decrease from the control value, in per cent.

A short description of the assay: TEAD-YAP interaction inhibition, primary screen, TEAD-YAP interaction inhibitor project, luminescence, HEK-TIYL cells (AID 1259422).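 Also: 0% = median of test compound wells and 100% = reference inhibitor wells.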 The note with it: TEAD-Gal4/YAP UAS-luciferase luminescence, at 9.12 µM, hits give high values.
In the case of `CCc1nc2sc3c(N4CCCC4)ncnc3c2c2c1COC(C)(C)C2`, the inhibition was -9.9%.

As to `Cc1cc(Cl)c(S(=O)(=O)N2CCCc3ccccc32)cc1OCC(N)=O`, the inhibition was 4.13%.

Consider `COc1ccc(-c2nc(N)c3[nH]cnc3n2)cc1`, for which the inhibition is -34%.

Regarding `CCOC(=O)CSc1ccc(C(=O)N2CCN(c3ccccc3OC)CC2)cc1[N+](=O)[O-]`, the inhibition is 3.32%.

For `COc1ccc(-c2nc(NCCO)c3ncn(-c4ccsc4)c3n2)cn1`, the inhibition was 41.7% (active).

With `COC1CCN(c2ncn(-c3ccc(Nc4nccc(-c5cncc(N6CCOCC6)c5)n4)cc3)n2)CC1`, the inhibition was 51.5% (active).

As for `CCOc1ccc(NS(=O)(=O)c2ccc(Cl)cc2)cc1`, the inhibition was 3.58%.

Regarding `Cn1c(-c2ccc(F)cc2Cl)c(C(=O)O)c2ccccc2c1=O`, the inhibition was 5.25%.

As for `CCOc1ccc(NC(=O)c2ccc(F)c(S(=O)(=O)NCCc3ccccc3)c2)cc1`, the inhibition was 20.5%.

Regarding `O=c1oc2cc(O)ccc2cc1-c1ccc(F)cc1`, the inhibition was 36% (active).

On to `Oc1ccc(-c2cnc3c(NCc4ccco4)nccn23)cc1`, for which the inhibition was -72.4%.

`Cc1ccccc1C(=O)Nc1ccc(Br)c(Cl)c1`: the inhibition is -77.6%.

On to `Cc1cc(=O)oc2c(OC(=O)c3cc4ccccc4o3)c(OC(=O)c3cc4ccccc4o3)ccc12`, for which the inhibition was -3.97%.

On to `CC1CN(C(=S)c2ccc(Br)cc2)CC(C)O1` (stereo unspecified), for which the inhibition was 6.13%.

Take `COc1ccccc1-n1nnnc1S(=O)(=O)Cc1ccc(Cl)cc1`: the inhibition was 48.7% (active).

In the case of `CCOCCCn1c(SCc2cc(=O)n3ccccc3n2)nc2ccccc2c1=O`, the inhibition is 0.02%.

`NC(=O)C(=O)N/N=C/c1cn(-c2ccccc2)nc1-c1cccs1`: the inhibition is -10.6%.

Regarding `FC(F)(F)c1cnc(Nc2ccc(N3CCOCC3)cc2)cc1-n1ncc2ccccc21`, the inhibition was -4.45%.

With `NS(=O)(=O)c1ccc(C(=O)OCc2cccc(Cl)c2Cl)cc1`, the inhibition is 8.02%.

For `CCN1/C(=c2/s/c(=C3/C(=O)N(c4ccccc4)NC3=Nc3ccccc3)n(CC)c2=O)Sc2ccc(OC)cc21`, the inhibition was 5.23%.

In the case of `COc1ccc2c(c1)CC(C(=O)Nc1ccc(-c3ccncc3)cc1OC(C)CN(C)C)CO2` (stereo unspecified), the inhibition was -0.11%.

`O=C(CSc1nc2ccccc2s1)Nc1ccc(O)c(C(=O)O)c1`: the inhibition was -2.73%.

On to `COC(CNc1cc(-c2cccc(C(F)(F)F)c2)nc(-c2ccncc2)n1)OC`, for which the inhibition is 14.2%.

As to `CCCCOc1ccc(-c2[nH]nc3c2C2(C(=O)Nc4ccc(C)c(Br)c42)C(C#N)=C(N)O3)cc1` (stereo unspecified), the inhibition was 3.07%.

With `Oc1c(C(c2cccnc2)N2CCOCC2)ccc2cccnc12` (stereo unspecified), the inhibition is 29%.

On to `O=c1c(-c2ccon2)coc2cc(O)ccc12`, for which the inhibition is -4%.

As for `O=C1N[C@H](Cc2ccc(O)cc2)C(=O)N2CCN(C(=O)Oc3ccc(Cl)cc3)C[C@H]12`, the inhibition was -0.03%.

Turning to `Cc1cccc(C(=O)Oc2ccc(/C=C3/SC(=Nc4ccccc4Cl)NC3=O)cc2)c1`, the inhibition is 0.81%.

For the compound `CC(=O)Nc1sc(C)c(C)c1-c1nc2ccccc2s1`, the inhibition was -2.29%.

Consider `COc1ccccc1N1CCN(C(=O)COc2ccc(Cl)cc2C)CC1`, for which the inhibition was 58.5% (active).

Regarding `C=CC(=O)Nc1ccc(OC)cc1OC`, the inhibition was 43.2% (active).

As for `COC(=O)C1C(=O)NC(SCC(=O)Nc2ccc(OC)cc2)=C(C#N)C1c1ccc(C)cc1` (stereo unspecified), the inhibition was -9.22%.

Turning to `Cc1nnc(SCc2cccc3ccccc23)[nH]c1=O`, the inhibition was -2.21%.

As for `COc1ccc(-c2noc(CNC(=O)c3ccc(Br)cc3)n2)cc1`, the inhibition was -8.01%.

For `CCOC(=O)C1=C(C)NC(=S)NC1c1cc(OC)ccc1Br` (stereo unspecified), the inhibition was -4.97%.

In the case of `O=[N+]([O-])c1ccc2c(c1)nc1ccccn12`, the inhibition is -11.7%.

With `CCC(CO)Nc1ccc2ncc(-c3ccccc3)n2n1` (stereo unspecified), the inhibition is 33.7% (active).

Take `CCOC(=O)N1CCN(S(=O)(=O)c2ccc(C(=O)Nc3ccc(F)cc3F)cc2)CC1`: the inhibition is 58.1% (active).

Regarding `C=CCN1C(=S)NC2CC1(C)Oc1c(OC)cccc12` (stereo unspecified), the inhibition is 2.23%.

As to `CCOc1cc(C(=O)OCc2cc(C(C)=O)ccc2OC)cc(OCC)c1OCC`, the inhibition was -5.65%.

Regarding `O=C(O)c1cc(N=Cc2cc(Br)cc(Cl)c2O)ccc1O`, the inhibition was -2.5%.

On to `Cc1cc(C)n(CCc2nc(-c3ccc(Cl)cc3)cs2)n1`, for which the inhibition was -9.3%.

In the case of `CCn1c(N2CCC(C(=O)NCCc3ccc(O)cc3)CC2)nc2ccccc21`, the inhibition was 4.47%.

With `CCOC(=O)c1ccccc1Nc1nc(-c2ccc(OC)cc2)no1`, the inhibition is 8.95%.

As to `NC(=O)CN(c1cc(C(F)(F)F)ccc1Cl)S(=O)(=O)c1ccccc1`, the inhibition is -1.66%.

On to `CCCn1nnnc1NC(=O)c1ccc(-c2cccc(Cl)c2)o1`, for which the inhibition is -16.9%.

Consider `O=C(Oc1cccc(NC(=O)c2ccccc2Cl)c1)c1ccc(Br)c(S(=O)(=O)N2CCCCC2)c1`, for which the inhibition was 41.8% (active).

Turning to `COc1ccccc1-n1nnnc1SCC(=O)c1ccc(Br)s1`, the inhibition was 2.7%.

As to `O=c1oc2ccccc2cc1-c1cn2c(n1)sc1cc(Cl)ccc12`, the inhibition is 62.5% (active).

As for `O=C(NCCOc1ccccc1)c1ccc2nc(NCCN3CCOCC3)sc2c1`, the inhibition was -44.4%.

Regarding `COc1ccccc1N1CCN(C(=O)CSc2nc3ccsc3c(=O)n2-c2ccccc2)CC1`, the inhibition was 1.01%.

Take `Cc1cncn(CC(=O)NCCc2csc(-c3ccccc3)n2)c1=O`: the inhibition was -3.04%.

Take `Cc1cc(C)cc(Cn2c(NCc3ccncc3)cc(=O)n(C)c2=O)c1`: the inhibition was 33.7% (active).

Regarding `COC(=O)c1cc(OC)c(OC)cc1NC(=O)c1cc2ccccc2oc1=O`, the inhibition is -9.56%.

For `COc1ccc2cc(C#N)c(SC)nc2c1`, the inhibition was 33.8% (active).

`Cc1cc(Nc2ccccc2Cl)n2nc(C)nc2n1`: the inhibition is -1.89%.

Regarding `COc1ccccc1-n1cnc2cc(NC(=O)c3ccccc3)ccc21`, the inhibition is 38% (active).

For `COc1ccc(C(=O)Nc2nc3c(ccc4ccccc43)s2)c(OC)c1`, the inhibition was -16.5% and -1.48%.

`Cn1cc(-c2cc(Nc3ccc(N4CCOCC4)cn3)ncc2Cl)cn1`: the inhibition was 38.9% (active).

As for `O=C(Nc1ccc(Cl)c(S(=O)(=O)c2ccc(Cl)cc2)c1)c1cc(Br)cc(Br)c1O`, the inhibition is -6.46%.

Consider `Nc1c(C(=O)OCC(=O)NCc2ccc3c(c2)OCO3)[nH]c(=O)[nH]c1=O`, for which the inhibition was -6.24%.

Consider `Cc1ccc(S(=O)(=O)CCc2nnc(NC(=O)c3ccc([N+](=O)[O-])cc3)s2)cc1`, for which the inhibition was -5.17%.

Turning to `CC(C)c1ccc(CN[C@H]2C[C@H]3C(=O)N[C@H]([C@H](C)O)C(=O)N3C2)cc1`, the inhibition is 1.15%.

As for `CCOC(=O)c1cnn(-c2nc3ccccc3s2)c1CNC(C)c1ccco1` (stereo unspecified), the inhibition was -20.8%.

Consider `CS(=O)(=O)c1ncc(Cl)c(C(=O)Nc2ccc(Cl)c(C(F)(F)F)c2)n1`, for which the inhibition was 51% (active).

Turning to `COc1ccc(OC(C)C(=O)Nc2ccc3ccccc3c2)cc1` (stereo unspecified), the inhibition was 39.1% (active).

As to `O=C(OC1CCS(=O)(=O)C1)c1ccccc1` (stereo unspecified), the inhibition was -9.29%.

As to `CCN(CC)C(=O)C1CCCN(c2nc(NCCN(C(C)C)C(C)C)c3ncn(-c4ccsc4)c3n2)C1` (stereo unspecified), the inhibition was 36.7% (active).

Take `NC(=O)COC(=O)c1cccc(S(=O)(=O)NCc2ccccc2)c1`: the inhibition is -3.84%.

For `CC1CCCC/C1=N/NC(=O)CNc1ccc(Cl)cc1Br` (stereo unspecified), the inhibition was 3.05%.

With `COc1ccccc1NC(=O)Cn1cnc2sc(C(=O)Nc3ccc(F)cc3Cl)c(C)c2c1=O`, the inhibition was 10.1%.

Regarding `Brc1ccc(C2=CC(c3cccc(Br)c3)n3ncnc3N2)cc1` (stereo unspecified), the inhibition was 3.83%.

For `O=C(O)CCN1C(=O)/C(=C\c2ccc(C(=O)O)cc2)SC1=S`, the inhibition was -5.44%.

For the compound `COc1ccc(C(=O)N/C(=C/c2ccc([N+](=O)[O-])cc2)C(=O)Nc2cc(Cl)cc(Cl)c2)c(Cl)c1`, the inhibition is -19%.

On to `O=C(CSc1nc2ccccc2s1)NNC(=O)C1CCCO1` (stereo unspecified), for which the inhibition is 1.6%.

`COc1ccccc1N1CCN(C(=O)CSCc2ccccc2C)CC1`: the inhibition was -42.5%.

Consider `c1cnc(Nc2nc(Nc3ccc(N4CCOCC4)cc3)c3ncn(-c4ccsc4)c3n2)nc1`, for which the inhibition is 51.1% (active).

As for `Cc1cc2nc3[nH]c4ccccc4c3nc2cc1C`, the inhibition is -33%.

On to `O=C(N/N=C/c1c(O)ccc2ccccc12)c1cc([N+](=O)[O-])cc([N+](=O)[O-])c1`, for which the inhibition was 3.24%.

Regarding `CCS(=O)(=O)N1CCN(C(=O)c2ccccc2Cl)CC1`, the inhibition was -4.13%.

On to `CCc1cc2c(=O)c(-c3ccc4c(c3)OCCCO4)coc2cc1OC(=O)N1CCOCC1`, for which the inhibition is -8.61%.

For `CN(C)CCNc1ccnc2c(-c3ccsc3)cnn12`, the inhibition was -57.5%.

Take `CCOC(=O)c1c(-c2ccccc2)csc1NC(=O)CNCC(C)C`: the inhibition was -3.7%.

With `Cc1nnc(NS(=O)(=O)c2ccc([N+](=O)[O-])cc2)s1`, the inhibition is -10.9%.

Turning to `CN1CCN(c2cc(NCCCC(=O)O)c3c4c(onc24)-c2ccccc2C3=O)CC1`, the inhibition is 11.3%.

Turning to `O=C(CN1C(=O)/C(=C/c2ccccc2)Sc2ccccc21)N1CCCC1`, the inhibition was -1.18%.

As to `O=C(CSc1nc2ccccc2s1)N1N=CCC1c1ccccc1` (stereo unspecified), the inhibition is 51.5% (active).

With `CC(C)c1ccc(S(=O)(=O)N2CCN(C(=O)/C=C/c3ccccc3)CC2)cc1`, the inhibition is 5.06%.

For `O=C1CN(c2ccccc2F)C(=O)CN1/N=C/c1ccccc1Cl`, the inhibition was -10.8%.

Regarding `C=CCN1C(=O)S/C(=C/c2ccccc2F)C1=O`, the inhibition was -54.7%.

Consider `COc1ccc(-c2c(Nc3cccc(C)c3)c(=O)c2=O)cc1`, for which the inhibition is 4.83%.

`COc1ccc(CCNc2nc(-c3c(C)noc3C)nc3c2ncn3Cc2ccc(C(F)(F)F)cc2)cc1`: the inhibition is 40.4% (active).

With `O=c1oc2ccc(Br)cc2cc1-c1cn2c(n1)sc1ccccc12`, the inhibition is 2.88%.

`CCCOc1ccc(N2C(=O)CC(N(CCC34CC5CC(CC(C5)C3)C4)C(C)=O)C2=O)cc1` (stereo unspecified): the inhibition was 1.87%.

Regarding `Cc1ccc2[nH]c3c(=O)n(N)cnc3c2c1`, the inhibition is -5.24%.

As for `CCOC(=O)C1(CO)NC(c2ccc(O)cc2)C2C(=O)N(C)C(=O)C21` (stereo unspecified), the inhibition is -8.15%.

The values above are taken from PubChem BioAssay AID1259422 (The Scripps Research Institute Molecular Screening Center, 2018).
